Our source for the activation, outcome and Potency values is PubChem BioAssay (NCATS).

Each structure is given as a SMILES string. “And” between values parts separate entries of the source, which are not always exact repeats. Equal values may be shown once. Inconclusive results are not listed. Some compounds were tested as several samples or in several runs, with calls that do not always agree. The source made the active and inactive calls. Unless noted, the call rests on the fitted dose curve; in most records, active means well fitted curve in the direction sought with a large enough effect; inconclusive means small, poorly fitted or top-dose-only effect, or another doubt; inactive means no such curve, though single readings can be large; an effect the other way counts as inactive or inconclusive.

The nature of assay [1]: qHTS assay for environmental chemicals that activate the Aryl hydrocarbon Receptor (AhR) signaling pathway (AID 651777). Further: % of control where 0% means no effect; nearly all actives have a fitted effect of over 15% in size. Particulars: 1A2-DRE human hepatoma cells, luciferase, 24 h; stronger effect = higher value. Summed up: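 Stable CYP1A2 promoter/DRE-luciferase human hepatoma line treated 24 hr; One-Glo luminescence, 30 min RT.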
Background: In qHTS, concentration-response curves come from the screen itself.

Assay [2] in a line: qHTS for compounds that reverse cellular toxicity of Amyloid beta (A-beta) peptide in yeast: LOPAC Validation Assay (AID 720559).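 Further: plate controls were DMSO for no effect and equimolar ferric chloride plus clioquinol rescue for full effect.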 Particulars: yeast expressing A-beta; series mostly up to 46.1 µM. Summed up: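 OD600 growth readout after 48 hr at 30 C; A-beta-toxic yeast plus pinned compounds in medium. Normalization: DMSO = negative, equimolar FeCl3 + clioquinol = positive.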

Assay [3] in a line: qHTS for Activators of Parkin Expression: LOPAC Validation Assay (NLuc Reporter) (AID 720572;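 further: 0% = DMSO and 100% = positive control compound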). Particulars: Parkin promoter NanoLuc reporter cells, luminescence; series mostly up to 46.1 µM. Summed up: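 Cells harboring the Parkin-promoter coincidence reporter were treated for 24 h at seven concentrations. NLuc output was measured sequentially after the FLuc channel and scaled between DMSO and positive control values.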

The nature of assay [4]: qHTS for Activators of Parkin Expression: LOPAC Validation Assay (FLuc Reporter) (AID 720573;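 further: 0% = DMSO and 100% = positive control compounds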). Particulars: Cell line, PRKN promoter firefly luciferase reporter, vehicle wells = 0, positive control = 100%; series mostly up to 46.1 µM. Put shortly:
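FLuc luminescence read-out from a neuronal line expressing a Parkin-promoter-driven coincidence reporter. Cells treated 24 h at 37 C, 5% CO2 with compounds at 7 concentrations; signal increase normalized to DMSO and positive control.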

Assay [5] is described as follows: qHTS assay for small molecule agonists of the antioxidant response element (ARE) signaling pathway measured by Nrf2-dependant transcriptional activity (AID 720636; active means well fitted curve in the direction sought with a large enough effect in the repeat runs; an effect the other way counts as inactive or inconclusive;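 further: HepG2 cells with an ARE-driven luciferase reporter; % of control where 0% means no effect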). Particulars: ARE-luc HepG2, Nrf2 luciferase reporter, 16 h; series mostly up to 92.4 µM. Summed up:
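Reporter gene assay, HepG2 ARE-luc: 16 hr compound, 37 C, 5% CO2; read-out luciferase luminescence.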

For assay [6], the target named is T1, Hexokinase-4 (Homo sapiens) + Glucokinase regulatory protein (Homo sapiens) (UniProt P35557+Q14397). As to the kind of experiment: qHTS assay for inhibitors of recombinant human GCK-GKRP interaction: Diaphorase-coupled assay (AID 743205). Conditions: G6PDH/diaphorase resorufin fluorescence; series mostly up to 57.5 µM. Put shortly: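 Resorufin fluorescence (525/590 nm), read each minute over 30 min, reports GCK activity coupled via G6PDH and diaphorase. Reaction: 10 nM GST-GCK, 10 nM FLAG-GKRP, 5 mM glucose, 0.4 mM ATP, 0.15 mM NADP+, 0.1 mM resazurin.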
T1 sequence (P35557 whole entry, looked up): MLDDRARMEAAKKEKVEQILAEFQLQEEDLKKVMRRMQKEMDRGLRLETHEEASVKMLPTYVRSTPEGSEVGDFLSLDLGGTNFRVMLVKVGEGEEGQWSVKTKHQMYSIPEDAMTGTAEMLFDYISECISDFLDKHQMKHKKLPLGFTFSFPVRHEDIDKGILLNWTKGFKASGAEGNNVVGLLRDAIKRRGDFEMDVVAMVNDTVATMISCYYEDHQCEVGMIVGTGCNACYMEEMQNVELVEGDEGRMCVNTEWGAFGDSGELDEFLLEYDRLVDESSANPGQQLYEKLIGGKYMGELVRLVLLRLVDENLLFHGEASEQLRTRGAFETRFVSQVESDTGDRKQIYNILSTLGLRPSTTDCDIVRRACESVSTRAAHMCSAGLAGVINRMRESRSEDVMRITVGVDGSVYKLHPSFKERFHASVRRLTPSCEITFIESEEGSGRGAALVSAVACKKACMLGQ
T1 sequence (Q14397 whole entry, looked up): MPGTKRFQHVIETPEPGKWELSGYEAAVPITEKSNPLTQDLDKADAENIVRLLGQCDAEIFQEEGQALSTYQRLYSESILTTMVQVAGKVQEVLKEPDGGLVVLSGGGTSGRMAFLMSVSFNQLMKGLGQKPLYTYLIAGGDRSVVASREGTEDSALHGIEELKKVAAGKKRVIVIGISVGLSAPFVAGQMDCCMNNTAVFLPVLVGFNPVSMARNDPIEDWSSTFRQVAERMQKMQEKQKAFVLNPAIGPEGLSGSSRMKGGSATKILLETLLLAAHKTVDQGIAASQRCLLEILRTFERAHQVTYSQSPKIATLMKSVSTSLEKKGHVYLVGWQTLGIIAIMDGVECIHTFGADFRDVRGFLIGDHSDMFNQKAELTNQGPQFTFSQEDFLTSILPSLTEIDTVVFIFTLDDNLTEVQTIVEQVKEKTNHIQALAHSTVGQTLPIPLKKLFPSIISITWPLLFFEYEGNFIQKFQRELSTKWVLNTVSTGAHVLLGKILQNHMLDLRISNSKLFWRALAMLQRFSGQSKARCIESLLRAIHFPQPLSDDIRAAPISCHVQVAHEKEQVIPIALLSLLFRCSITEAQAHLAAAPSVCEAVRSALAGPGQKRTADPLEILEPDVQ

The target in assay [7] is T1, Hexokinase-4 (Homo sapiens) + Glucokinase regulatory protein (Homo sapiens). Nature of the assay: qHTS assay for inhibitors of recombinant human GCK-GKRP interaction: HTRF assay (AID 743207).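 Further: 0% = DMSO with GCK present and -100% = DMSO wells lacking GCK.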 Particulars: recombinant GCK-GKRP HTRF binding, 60 min, with sorbitol-6-phosphate; series mostly up to 57.5 µM. Summed up:
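HTRF read-out (ex 320 nm; 615/665 nm emission) after 60 min RT equilibration of 5 nM GST-GCK, 5 nM FLAG-GKRP, 2 uM S6P, compound and anti-FLAG/anti-GST detection antibodies; signal normalized between DMSO wells with and without GCK.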

In assay [8] the target is Arylsulfatase A (Homo sapiens) (UniProt P15289). As to the kind of experiment: qHTS screen for enhancers of Arylsulfatase A (ASA1): LOPAC Validation Assay (AID 720538). Further: potency means the concentration at half of the fitted maximal effect. Conditions: ASA enzyme activity, LOPAC qHTS enhancer assay; series mostly up to 57.5 µM. Put shortly:
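Read-out: fluorescence at Ex=525/Em=598 nm after 1N NaOH final stop. Patient fibroblasts carrying ASA-I179S had 48h compound exposure, then 14h room-temperature pNCS hydrolysis (0.5mM final) in lysis buffer. Signal increase = enhanced activity.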

Assay [9] addresses T1, Hexokinase-4 (Homo sapiens) + Glucokinase regulatory protein (Homo sapiens). Nature of the assay: qHTS assay for inhibitors of recombinant human GCK-GKRP interaction: ADP-Glo assay (AID 743206).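 Further: plate controls were DMSO plus enzyme for no effect and no enzyme for full effect.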 Particulars: ADP-Glo luminescence, 60 min, 0% = vehicle-only wells with enzyme present; series mostly up to 76.9 µM. Summed up:
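Pin-transferred compounds meet a 15 nM GST-GCK/15 nM FLAG-GKRP/2 uM S6P mix (dispense concentrations). ATP is then added to 0.4 mM final with 5 mM glucose, and the reaction runs 60 min at room temperature. ADP is quantified luminescently.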

Chain of Arylsulfatase A (Homo sapiens) (P15289 whole entry, looked up): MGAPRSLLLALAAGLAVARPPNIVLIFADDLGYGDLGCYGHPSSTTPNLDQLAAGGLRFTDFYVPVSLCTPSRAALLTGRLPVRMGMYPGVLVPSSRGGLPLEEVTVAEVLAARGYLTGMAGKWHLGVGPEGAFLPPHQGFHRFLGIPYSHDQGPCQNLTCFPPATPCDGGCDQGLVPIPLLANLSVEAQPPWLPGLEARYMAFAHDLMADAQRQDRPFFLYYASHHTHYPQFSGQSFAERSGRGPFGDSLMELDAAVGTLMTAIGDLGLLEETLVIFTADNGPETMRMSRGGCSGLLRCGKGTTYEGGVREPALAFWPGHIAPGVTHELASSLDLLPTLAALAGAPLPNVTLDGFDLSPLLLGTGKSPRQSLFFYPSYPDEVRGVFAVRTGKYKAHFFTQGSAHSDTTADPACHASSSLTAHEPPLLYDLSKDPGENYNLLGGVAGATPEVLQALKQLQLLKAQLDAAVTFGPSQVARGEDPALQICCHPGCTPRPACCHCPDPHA

For `CN(C)CCCN1c2ccccc2Sc2ccc(Cl)cc21`, the activation in [1] was 3.61% (inactive). The compound was classed as inactive in assay [2], in [4], in [5], in assay [6] and in assay [7]. Further, the Potency entry in assay [3] was “inactive”.
As to `CCN(CC)CCOC(=O)C1(C2CCCCC2)CCCCC1`, the compound was classed as inactive in [2], in assay [4], in assay [6] and in [7]. Also, in assay [3], the Potency entry is “inactive”.
Regarding `CC(C)(C)[C@]1(O)CCN2C[C@H]3c4ccccc4CCc4cccc(c43)[C@@H]2C1`, the Potency result in assay [8] and in assay [3] was “inactive” each time. In addition, the result in assay [2], in [4], in [6] and in assay [7] was inactive.
As to `OCCN1CCN(CCCN2c3ccccc3Sc3ccc(Cl)cc32)CC1`, the Potency entry in assay [8] and in [3] was “inactive” in each case. Besides, the compound was classed as inactive in assay [2], in assay [4], in [6], in [9] and in assay [7].
As for `CSc1ccc2c(c1)C(N1CCN(C)CC1)Cc1ccccc1S2` (stereo unspecified), the Potency result in [8] and in assay [3] was “inactive” each time. The call in assay [2], in assay [4] and in assay [7] was inactive.
For the compound `CSc1ccc2c(c1)N(CCC1CCCCN1C)c1ccccc1S2` (stereo unspecified), the call in [2], in assay [4], in assay [6] and in assay [7] was inactive. In assay [3], the Potency result is “inactive”.
With `NC(N)=NCCC[C@H](N)C(=O)O`, the Potency entry in assay [8] and in assay [3] was “inactive” in each case. Moreover, the compound was called inactive in [2], in [4], in [6], in [9] and in assay [7].
As to `CC(C)(C)c1onc(OCP(=O)(O)O)c1CC(N)C(=O)O` (stereo unspecified), the Potency result in assay [8] is “inactive and 4.26 µM (active)”. Further, the call in assay [2], in assay [4], in assay [6] and in assay [7] was inactive. For the same compound, in assay [3], the Potency entry was “inactive”.
As for `Cc1cc(N)c2ccccc2[n+]1CCCCCCCCCC[n+]1c(C)cc(N)c2ccccc21`, the Potency entry in assay [8] and in assay [3] was “inactive” in each case. In addition, the compound was called inactive in assay [2], in [4], in assay [6] and in assay [7].
Turning to `Nc1cc(=O)[nH]c(N)n1`, the Potency result in assay [8] and in assay [3] was “inactive” in each case. Besides, the compound was called inactive in [2], in [4], in assay [6], in [9] and in [7].
As for `CC(C(O)c1ccc(O)cc1)N1CCC(Cc2ccccc2)CC1` (stereo unspecified), the Potency entry in assay [8] and in [3] was “inactive” each time. Further, the compound was called inactive in assay [2], in assay [4], in assay [6] and in assay [7].
As for `CC1=C(CC(=O)O)c2cc(F)ccc2/C1=C\c1ccc(S(C)=O)cc1` (stereo unspecified), the Potency result in assay [8] and in assay [3] was “inactive” each time. Besides, the outcome in assay [2], in [4], in assay [6] and in [7] was inactive.
For the compound `CNCCC(Oc1ccc(C(F)(F)F)cc1)c1ccccc1` (stereo unspecified), the compound was called inactive in [2], in [4], in assay [6] and in [7]. Besides, in assay [3], the Potency entry was “inactive”.
For the compound `NC1CCN(c2cccc(Cl)n2)CC1`, the compound was classed as inactive in assay [2], in [4], in assay [6] and in assay [7]. In addition, the Potency result in assay [3] was “inactive”.
In the case of `CNCC(O)c1ccc(O)c(O)c1` (stereo unspecified), the result in assay [2], in assay [4], in [6] and in assay [7] was inactive. Moreover, the Potency result in assay [3] is “inactive”.
Turning to `CCCCCCCCCCCCCCCC(=O)NCCO`, the Potency entry in assay [8] and in [3] was “inactive” each time. In addition, the call in assay [2], in assay [4], in [6] and in assay [7] was inactive.
As for `CC(C)C(=O)c1c(C(C)C)nn2ccccc12`, the Potency entry in assay [8] and in assay [3] was “inactive” throughout. Further, the outcome in [2], in [4], in [6] and in [7] was inactive.
As to `CCN(CC)CCCC(C)Nc1c2ccc(Cl)cc2nc2ccc(OC)cc12` (stereo unspecified), the Potency entry in assay [8] and in assay [3] was “inactive” throughout. In addition, the outcome in assay [2], in [4], in [6] and in assay [7] was inactive.
